# Measured values as given in PubChem BioAssay AID1159580 (chemical genetic matrix, 2015).
# The whole screen tested about 5,500 compounds, of which about 2,000 (36%) were called active. Inconclusive results (about 18%) are left out. The list shows a part of the results. Unmarked numbers belong to inactive results. Rule as the data show it: active = normalized growth mostly below about 0.91 (no sharp cut-off); inconclusive = no clear call, values can overlap the other calls; inactive = mostly above about 0.92.
# Assay: chemical genetic growth profiling, strain panel (AID 1159580);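 also: tested at 20 µM; growth read once vehicle control cultures reached saturation at 30 °C; 1 = growth at the plate median or of vehicle wells; lower values mean less growth of the strain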
# Conditions: growth OD
compound,measurement,setting,value
CCCCC(CC)CN1CN(CC(CC)CCCC)CC(C)(N)C1 (centres undefined),normalized growth,"S. cerevisiae deletion strains, locus YJR043C, strain POL32, hits give low values",0.37 (active)
same,normalized growth,"S. cerevisiae deletion strains, locus YJR075W, strain HOC1, hits give low values",0.372 (active)
same,normalized growth,"S. cerevisiae deletion strains, locus YKL009W, strain mrt4, hits give low values",0.939
same,normalized growth,"S. cerevisiae deletion strains, locus YKL068W, hits give low values",1.01
same,normalized growth,"S. cerevisiae deletion strains, locus YKL085W, strain MDH1 (second series), hits give low values",0.994
same,normalized growth,"S. cerevisiae deletion strains, locus YKL085W, strain MDH1, hits give low values",0.994
same,normalized growth,"S. cerevisiae deletion strains, locus YKL160W, strain elf1, hits give low values",0.373 (active)
same,normalized growth,"S. cerevisiae deletion strains, locus YKL190W, strain CNB1, hits give low values",0.445 (active)
same,normalized growth,"S. cerevisiae deletion strains, locus YKR001C, strain vps1, hits give low values",0.0669 (active)
same,normalized growth,"S. cerevisiae deletion strains, locus YKR026C, strain gcn3, hits give low values",0.059 (active)
same,normalized growth,"S. cerevisiae deletion strains, locus YKR091W, strain srl3, hits give low values",0.0561 (active)
same,normalized growth,"S. cerevisiae deletion strains, locus YLL001W, strain dnm1, hits give low values",0.0613 (active)
same,normalized growth,"S. cerevisiae deletion strains, locus YLL026W, hits give low values",0.0554 (active)
same,normalized growth,"S. cerevisiae deletion strains, locus YLL041C, strain sdh2, hits give low values",0.0528 (active)
same,normalized growth,"S. cerevisiae deletion strains, locus YLR027C, strain aat2, hits give low values",0.0535 (active)
same,normalized growth,"S. cerevisiae deletion strains, locus YLR039C, strain RIC1, hits give low values",0.352 (active)
same,normalized growth,"S. cerevisiae deletion strains, locus YLR058C, strain SHM2, hits give low values",0.525 (active)
same,normalized growth,"S. cerevisiae deletion strains, locus YLR102C, strain apc9, hits give low values",0.832 (active)
same,normalized growth,"S. cerevisiae deletion strains, locus YLR221C, strain rsa3, hits give low values",0.0576 (active)
same,normalized growth,"S. cerevisiae deletion strains, locus YLR258W, strain gsy2, hits give low values",0.0568 (active)
same,normalized growth,"S. cerevisiae deletion strains, locus YLR262C, strain YPT6 (second series), hits give low values",0.0741 (active)
same,normalized growth,"S. cerevisiae deletion strains, locus YLR262C, strain YPT6, hits give low values",0.269 (active)
same,normalized growth,"S. cerevisiae deletion strains, locus YLR268W, strain sec22, hits give low values",0.484 (active)
same,normalized growth,"S. cerevisiae deletion strains, locus YLR320W, strain mms22, hits give low values",0.0732 (active)
same,normalized growth,"S. cerevisiae deletion strains, locus YLR330W, strain CHS5, hits give low values",0.437 (active)
same,normalized growth,"S. cerevisiae deletion strains, locus YLR342W, strain FKS1 (second series), hits give low values",0.254 (active)
same,normalized growth,"S. cerevisiae deletion strains, locus YLR342W, strain FKS1, hits give low values",0.0622 (active)
same,normalized growth,"S. cerevisiae deletion strains, locus YLR357W, strain rsc2, hits give low values",0.114 (active)
same,normalized growth,"S. cerevisiae deletion strains, locus YLR370C, strain arc18, hits give low values",0.0656 (active)
same,normalized growth,"S. cerevisiae deletion strains, locus YLR371W, strain rom2, hits give low values",0.23 (active)
same,normalized growth,"S. cerevisiae deletion strains, locus YLR384C, strain iki3, hits give low values",0.0552 (active)
same,normalized growth,"S. cerevisiae deletion strains, locus YLR418C, strain cdc73, hits give low values",0.153 (active)
same,normalized growth,"S. cerevisiae deletion strains, locus YML016C, strain PPZ1, hits give low values",0.743 (active)
same,normalized growth,"S. cerevisiae deletion strains, locus YML032C, strain rad52, hits give low values",0.407 (active)
same,normalized growth,"S. cerevisiae deletion strains, locus YML120C, strain ndi1, hits give low values",0.0565 (active)
same,normalized growth,"S. cerevisiae deletion strains, locus YML124C, strain tub3, hits give low values",0.692 (active)
same,normalized growth,"S. cerevisiae deletion strains, locus YMR058W, strain fet3, hits give low values",0.0601 (active)
same,normalized growth,"S. cerevisiae deletion strains, locus YMR078C, strain ctf18, hits give low values",0.802 (active)
same,normalized growth,"S. cerevisiae deletion strains, locus YMR125W, strain sto1, hits give low values",0.0743 (active)
same,normalized growth,"S. cerevisiae deletion strains, locus YMR129W, hits give low values",0.0564 (active)
same,normalized growth,"S. cerevisiae deletion strains, locus YMR205C, strain PFK2, hits give low values",0.0816 (active)
same,normalized growth,"S. cerevisiae deletion strains, locus YMR223W, strain ubp8, hits give low values",0.316 (active)
same,normalized growth,"S. cerevisiae deletion strains, locus YMR231W, strain pep5, hits give low values",0.0615 (active)
same,normalized growth,"S. cerevisiae deletion strains, locus YMR263W, strain SAP30, hits give low values",0.489 (active)
same,normalized growth,"S. cerevisiae deletion strains, locus YMR307W, strain GAS1, hits give low values",0.162 (active)
same,normalized growth,"S. cerevisiae deletion strains, locus YNL067W, strain RPL9B, hits give low values",0.605 (active)
same,normalized growth,"S. cerevisiae deletion strains, locus YNL071W, strain lat1, hits give low values",0.058 (active)
same,normalized growth,"S. cerevisiae deletion strains, locus YNL128W, strain TEP1, hits give low values",0.288 (active)
same,normalized growth,"S. cerevisiae deletion strains, locus YNL153C, strain GIM3, hits give low values",0.356 (active)
same,normalized growth,"S. cerevisiae deletion strains, locus YNL209W, strain ssb2, hits give low values",0.0575 (active)
same,normalized growth,"S. cerevisiae deletion strains, locus YNL233W, strain BNI4, hits give low values",0.26 (active)
same,normalized growth,"S. cerevisiae deletion strains, locus YNL248C, strain rpa49, hits give low values",0.0852 (active)
same,normalized growth,"S. cerevisiae deletion strains, locus YNL250W, strain rad50, hits give low values",1.01
same,normalized growth,"S. cerevisiae deletion strains, locus YNL271C, strain bni1, hits give low values",0.997
same,normalized growth,"S. cerevisiae deletion strains, locus YNL298W, strain CLA4, hits give low values",1.01
same,normalized growth,"S. cerevisiae deletion strains, locus YNL307C, strain MCK1, hits give low values",0.262 (active)
same,normalized growth,"S. cerevisiae deletion strains, locus YNL322C, strain KRE1 (second series), hits give low values",0.0601 (active)
same,normalized growth,"S. cerevisiae deletion strains, locus YNL322C, strain KRE1, hits give low values",0.336 (active)
same,normalized growth,"S. cerevisiae deletion strains, locus YNR049C, strain mso1, hits give low values",0.0593 (active)
same,normalized growth,"S. cerevisiae deletion strains, locus YNR052C, strain pop2, hits give low values",0.0951 (active)
same,normalized growth,"S. cerevisiae deletion strains, locus YOL006C, strain TOP1, hits give low values",0.196 (active)
same,normalized growth,"S. cerevisiae deletion strains, locus YOL012C, strain htz1",0.192
same,normalized growth,"S. cerevisiae deletion strains, locus YOL147C, strain pex11, hits give low values",0.497 (active)
same,normalized growth,"S. cerevisiae deletion strains, locus YOR001W, strain rrp6, hits give low values",0.0714 (active)
same,normalized growth,"S. cerevisiae deletion strains, locus YOR061W, strain CKA2, hits give low values",0.583 (active)
same,normalized growth,"S. cerevisiae deletion strains, locus YOR069W, strain VPS5, hits give low values",0.736 (active)
same,normalized growth,"S. cerevisiae deletion strains, locus YOR070C, strain gyp1, hits give low values",0.0567 (active)
same,normalized growth,"S. cerevisiae deletion strains, locus YOR080W, strain dia2, hits give low values",0.0601 (active)
same,normalized growth,"S. cerevisiae deletion strains, locus YOR083W, strain WHI5, hits give low values",0.0602 (active)
same,normalized growth,"S. cerevisiae deletion strains, locus YOR106W, strain vam3, hits give low values",0.0665 (active)
same,normalized growth,"S. cerevisiae deletion strains, locus YOR136W, strain idh2, hits give low values",0.607 (active)
same,normalized growth,"S. cerevisiae deletion strains, locus YOR144C, strain elg1, hits give low values",0.662 (active)
same,normalized growth,"S. cerevisiae deletion strains, locus YOR184W, strain ser1, hits give low values",0.325 (active)
same,normalized growth,"S. cerevisiae deletion strains, locus YOR265W, strain rbl2, hits give low values",0.0536 (active)
same,normalized growth,"S. cerevisiae deletion strains, locus YOR270C, strain vph1, hits give low values",0.0981 (active)
same,normalized growth,"S. cerevisiae deletion strains, locus YOR290C, strain snf2, hits give low values",0.0607 (active)
same,normalized growth,"S. cerevisiae deletion strains, locus YOR316C, strain cot1, hits give low values",0.863 (active)
same,normalized growth,"S. cerevisiae deletion strains, locus YPL051W, strain arl3, hits give low values",0.0603 (active)
same,normalized growth,"S. cerevisiae deletion strains, locus YPL055C, strain LGE1, hits give low values",0.189 (active)
same,normalized growth,"S. cerevisiae deletion strains, locus YPL078C, strain atp4, hits give low values",0.0642 (active)
same,normalized growth,"S. cerevisiae deletion strains, locus YPL106C, strain sse1, hits give low values",0.0997 (active)
same,normalized growth,"S. cerevisiae deletion strains, locus YPL240C, strain hsp82, hits give low values",0.0539 (active)
same,normalized growth,"S. cerevisiae deletion strains, locus YPL241C, strain CIN2, hits give low values",0.733 (active)
same,normalized growth,"S. cerevisiae deletion strains, locus YPR119W, strain clb2, hits give low values",0.627 (active)
same,normalized growth,"S. cerevisiae deletion strains, locus YPR141C, strain kar3, hits give low values",1.01
same,normalized growth,"S. cerevisiae deletion strains, locus YPR163C, strain tif3, hits give low values",0.178 (active)
same,normalized growth,"S. cerevisiae deletion strains, locus YPR167C, strain met16, hits give low values",0.533 (active)
same,normalized growth,"S. cerevisiae deletion strains, strain wtn01, hits give low values",0.425 (active)
same,normalized growth,"S. cerevisiae strains, strain wild type, hits give low values",0.21 (active)
